Screening results (PubChem)
Dicer inh: blocks human Dicer maturation of pre-miR-21 | AID 1347074 | cat-ELCCA pre-miR-21 Dicer processing, chemiluminescence; active compounds read high | z-score at 25 µM | Q9UPY3 | 47,000 tested, 6% active; in the data active = z-score above about 3, passing the limit was not always enough;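 note: higher signal means more uncleaved substrate so more Dicer inhibition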
Hits are given with their value. This excerpt belongs to a sample that is enriched for hits.

How did Cc1ccc(S(=O)(=O)NCCCCCC(=O)O)cc1 do in these assays?
Dicer inh: inactive

Results for COc1ccc(OC)c(CNc2nc3ccccc3n2CCN2CCCCC2)c1 ?
Dicer inh: 3.8

How did CNC(=O)Nc1ccc(C(C)(C)C)cc1Cl do in these assays?
Dicer inh: 5.1

How did CCOC(=O)CN(C(=O)COc1nc(-c2ccccc2)cc(C)c1C#N)c1ccccc1C do in these assays?
Dicer inh: 3.5

What do the screens show for `COCCCNC(=S)NNC(=O)c1c(OC)cc(C(F)(F)F)cc1C(F)(F)F`?
Dicer inh: inactive

What do the screens show for `CCc1ccn2c(C)c(-c3ccc(OC)c(OC)c3)cc2c1`?
Dicer inh: inactive

Results for COC(=O)CCCCCCCC(=O)Nc1nccs1 ?
Dicer inh: inactive

What do the screens show for `COc1cccc(=O)c2c(C)n(CC(=O)c3ccccc3)c(C)c12`?
Dicer inh: 3.25

Results for C=CCc1ccc(OC(C)C(=O)Nc2sc3c(c2C(N)=O)CCC3)c(OC)c1 (stereo not drawn) ?
Dicer inh: inactive

What do the screens show for `CC(C)C(=O)NCCNC(=O)c1nonc1N`?
Dicer inh: inactive

What do the screens show for `CS(=O)(=N/C=C(\C#N)C(=O)c1ccc(Cl)cc1)c1ccc(Cl)cc1` (stereo not drawn)?
Dicer inh: inactive

What do the screens show for `COC(=O)C1=C(C)NC2=C(C(=O)c3ccccc32)C1c1cc(Cl)c(OCC(=O)O)c(OC)c1` (stereo not drawn)?
Dicer inh: inactive

How did CCCc1cc(=O)n2c(-c3ccc(Cl)cc3)csc2n1 do in these assays?
Dicer inh: inactive

How did CSCCC(NC(=O)c1ccc(C(F)(F)F)cc1)C(=O)NN (stereo not drawn) do in these assays?
Dicer inh: inactive

How did Cc1cc(NC(=O)c2cc(C)oc2C)n(C)n1 do in these assays?
Dicer inh: inactive

How did Cc1cccnc1Nc1nc(-c2cccnc2)cs1 do in these assays?
Dicer inh: inactive

What do the screens show for `c1ccc(-c2c(-c3ccccc3)n(Cc3ccco3)c3ncnc(NCCCn4ccnc4)c23)cc1`?
Dicer inh: 3.9

Results for Nc1nc(-c2cccnc2)nn1C(=O)Cc1ccccc1 ?
Dicer inh: 8.2

Results for O=C(Nc1sc2c(c1C(=O)Nc1ccccc1)CCCCC2)c1ccco1 ?
Dicer inh: inactive

Results for Cc1nn2c3c(cnc2c1-c1ccc(F)cc1)C(=O)CC(c1ccco1)C3 (stereo not drawn) ?
Dicer inh: inactive

What do the screens show for `CCOC(=O)CC(=O)CSc1nc(C)c2cc(OCC)ccc2n1`?
Dicer inh: inactive

What do the screens show for `Cc1ccc(-c2cn3ccc(C)cc3n2)cc1`?
Dicer inh: inactive

What do the screens show for `Cc1ccc(C)c(NC(=O)C2Sc3nnc(C)n3NC2c2ccc(Cl)cc2)c1` (stereo not drawn)?
Dicer inh: inactive

What do the screens show for `O=C(Oc1cc2sc(=O)oc2c2ccccc12)c1ccccc1I`?
Dicer inh: inactive

Results for CSc1nnc(-c2csc(S(=O)(=O)Nc3cccc(Cl)c3)c2)n1C ?
Dicer inh: inactive

What do the screens show for `Cc1ccc(N2CC(O)=C(c3nc4ccccc4s3)C2=N)cc1C`?
Dicer inh: inactive

How did COC(=O)C1=C(C)NC(C)=C(C(=O)OC)C1c1cc(C(=O)OC)c(OC)cc1OC do in these assays?
Dicer inh: inactive

Results for O=S(=O)(Cc1nc(-c2ccc3c(c2)OCCO3)cs1)c1ccccn1 ?
Dicer inh: inactive

Results for CC(C)(C)OC(=O)NCC(=O)NNC(=S)Nc1ccccc1 ?
Dicer inh: inactive

What do the screens show for `CCOC(=O)c1sc(SC)c(S(=O)(=O)C(C)C)c1N`?
Dicer inh: inactive

Results for Fc1ccc(COc2ncnc3cc(Cl)ccc23)cc1 ?
Dicer inh: inactive

Results for CCn1c2ccccc2c2cc(C3C(C(=O)OCC4CCCO4)=C(C)NC4=C3C(=O)CCC4)ccc21 (stereo not drawn) ?
Dicer inh: inactive

How did CCCn1c(=O)c2[nH]cnc2n(-c2ccc(Cl)cc2)c1=O do in these assays?
Dicer inh: inactive

How did O=C(CSc1nc2ccccc2nc1N1CCOCC1)NCC1CCCO1 (stereo not drawn) do in these assays?
Dicer inh: 3.05

What do the screens show for `Cc1nn(-c2ccccc2)c2c1C1=C(C(=O)CC(C)(C)C1)C(c1ccc(N(C)C)cc1)N2` (stereo not drawn)?
Dicer inh: 3.4

What do the screens show for `CC1=CC(C)(C)Nc2ccc(OC(=O)c3ccc(F)cc3)cc21`?
Dicer inh: inactive

Results for COc1ccc2nc(C)cc(Nc3ccc(Cl)cc3)c2c1 ?
Dicer inh: 3.06
